Assay results as given in the supplement of paper PMC10681739.

Assays:
ETS1 [1] = molecular target: T1, ETS1 (UniProt P14921); experiment: ETS1 binding intensity (PBM fluorescence), ETS1 alone (arbitrary fluorescence units); higher = stronger binding; conditions: ETS1 concentration 1 nM; RUNX1 concentration 0 nM
T1 sequence: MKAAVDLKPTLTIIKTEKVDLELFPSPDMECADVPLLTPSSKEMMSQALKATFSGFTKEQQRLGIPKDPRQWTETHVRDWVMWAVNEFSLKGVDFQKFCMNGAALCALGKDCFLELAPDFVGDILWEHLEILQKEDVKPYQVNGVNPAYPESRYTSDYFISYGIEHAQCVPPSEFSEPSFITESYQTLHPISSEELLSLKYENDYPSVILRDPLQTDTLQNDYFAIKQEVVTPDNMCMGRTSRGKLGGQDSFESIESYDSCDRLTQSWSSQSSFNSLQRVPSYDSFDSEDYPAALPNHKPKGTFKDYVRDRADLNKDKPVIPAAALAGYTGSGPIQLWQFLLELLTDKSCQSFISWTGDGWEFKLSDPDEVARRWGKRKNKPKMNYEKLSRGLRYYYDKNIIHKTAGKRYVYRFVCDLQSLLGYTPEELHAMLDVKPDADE

ETS1 [2] = molecular target: T1, ETS1; experiment: ETS1 binding intensity (PBM fluorescence) in presence of RUNX1, normalised to ETS1-only experiment (arbitrary fluorescence units); higher = stronger binding; conditions: ETS1 concentration 1 nM; RUNX1 concentration 25 nM

Sequence | ETS1 binding intensity (ETS1 [1]) | ETS1 binding intensity (ETS1 [2])
GAACACGGAAACACTGAGCTTTTACTTTGACCACAC | 572 | 440
GGAGCAACCGGCCGGATACCGCCACAGCCCTGGCAG | 1720 | 1400
CTCCCACGCTCCCCTTCCGGCCCCGCAGCGCTGTGA | 804 | 746
GATCTGCTTGGCTTCCTGTGGTCGCTGACTCACAGT | 905 | 1010
GCAGGAAACGCTTTCTTAACACTATGTGGGTGAGGT | 763 | 691
TAGGTTAGAATAAGAGGAAACCTCAAACCAGAACCC | 579 | 991
GCCTGCGCTCTTTCCGGTAGCCACAGCCTCGTCTAA | 1290 | 1220
ATAGTCACCGTTCCGGCCCTCCTCCACCGCACTTCT | 445 | 578
AAAAAATGGAGGAAGTTACCTCCAGTGGTTTTGTGA | 751 | 1310
CATCTACTGAGGAAGTGTAAGCCACAATAAGAAGCC | 641 | 869
CTTCGCCGCTTCCAGGAAGGGCCACAACGGCCGTCG | 563 | 483
TATCACGTTTCCTGCTGCTGCACCGCGACCTCAGCT | 513 | 492
GGTTGCCCCCTTCCTCTCTGTGGCACACACAGACCT | 474 | 345
GGCAGGAGCTTCCGGCTCAGCCCTGCGGCCTGTGCC | 498 | 768
GTAGCCGGGTGTTCCGGAGCGCTGCGGGCAAAGCAG | 387 | 539
TCCCGAGAGTGCGGCGGAAACCACGCGGCGCCGCCG | 1360 | 1570
CGAGCTCGCAAGAGGAAACCGCGGCGCGGAGGCAGC | 681 | 1130
AGGGTGTACTCGGAAGTTTCGAGTGGTTGCTTGGTT | 451 | 513
CGAGCTATTTACTTCCTGCGGGTGCACAGGCTGTGA | 654 | 475
CAGCCCTCTTCCTGCCTGTCTGTGGCTGGTGAGGTT | 597 | 431
TGGGCCAGCACGTCCGGGTGGTCAGGACGCGCGCTT | 458 | 451
TAAACGTCAGCTTCCTTTGTGGCTTACCCTCCCGCC | 495 | 582

Sequence | ETS1 binding intensity (ETS1 [1]) | ETS1 binding intensity (ETS1 [2])
GGCCTTCTGCCTACATCCTGCGGCGCCCGCGACCCG | 679 | 593
TGAGCCCCAGCAAGGGGAAGTGGTTAACCCAGGGTC | 709 | 1960
CTCTTCTTCAGGGTTTCCTGTGGGTACACTGAGAAC | 604 | 602
TAACCCGGAGCGGAAGGATCCCGCAGCGTGTGCGTA | 681 | 797
GAGCACATTTCCTTTTGCTTCCAGATACCACAGTGA | 445 | 412
TGGCTTCCTGTCTGTCCTTCATCAGCCCACAGAGGC | 517 | 529
GCGGAGTGTTACGTAGGAAGTGGTTGTGACGTCATT | 1190 | 1540
AAAGAGAAAGGAAACAAAGTATAGCACCACAGTGAG | 475 | 554
GCAGGAAGACTAACACAAAACCATCAAACCACTCTG | 511 | 543
GGCTTTTCCGGGATCCCTTTCGCCTCATCACCGCAG | 522 | 301
CTAGGGAGAGGATGTGAGTTTGTCTGTGGGGGTGGT | 796 | 828
TGAAGGAGCGGAAGGGTTGCTTGCAGACCGCACGGT | 574 | 1360
ATGCAGAAGCTACAGGAAGAAGCCGCAGGCCAAGCT | 844 | 1120
GTGCCACTGAGAGGAAGGGGGCAACCACAGTGGGAG | 367 | 590
TTCAAAGGAGTCCAAGGAAGTGGTTTAACAGCGATG | 843 | 1400
CTTCAGGGGTGGGGCTTCCTGCCGCAGAGCCGCCTT | 543 | 557
CGTTATTTCCGGGGCTGGGTTAACGCAGCGGTTCCA | 631 | 692
TGAAGGGACGGAAGGGACAGAACTTGCGGGAGGCAC | 497 | 416
CCAGGCGTTTCCGGGTTCCCGCGGTCCCGTCCCCCA | 1340 | 1330
CGACGTCACTTCCGCTGGTTCAAGCACCGCGAGACT | 1900 | 1500
AGGAGTGAGGAAGTGAGGCTGGCCTTGTGGGTGTGG | 644 | 748
GAGCAACCAGGAAGAGCTTTGGCTGTGGGCTAAGAT | 511 | 441

Sequence | ETS1 binding intensity (ETS1 [1]) | ETS1 binding intensity (ETS1 [2])
TGTGAGAAGCCGGATCCTGTGGTGACCCAGTGGCCT | 409 | 479
GAACCCCAAGTTCCGGCTGGCACTGCGGCGGAGCCT | 452 | 299
ACAGGAAACTAAAATAAGAACAGAAAACCAAGACAG | 865 | 852
GTCTTCACATGTAGGGGAAGTGGGTTAGCGTAGGAG | 951 | 1260
TCAGTGCACTCGGATGTTGGCCGCAGTTGGGGTTAT | 453 | 422
CTTCTCGCGGAAGCGGCACAAGCCGCAGTACAGCGC | 301 | 495
TCGGAACGGAAGGGAGGCACGAAACCGCGAGTGGAG | 607 | 1840
GAGGAGGCTGAGGAGGAAGTGCGGTGGCTGTTCTGC | 1290 | 1470
CACTCCCCCATTCCGGCTGCAGGTTGAGGTTTGGAA | 517 | 571
GGAGCGACGGAAGCACCTGAAGCGGTCTTTCCCCGA | 514 | 349
GCTTCGTTTCCCGCCGGGGCTCACCGCGCCCCCCTA | 621 | 615
TGAGGCTCAGAGGAAGTGACTGGCCCGCAGGGTCAC | 1050 | 1550
ACAGCATTTCCTGGTGGCCAGATATCTGAGGTTTCA | 426 | 539
ACAGATGGTCCGGAACTTCAGAAAACCACTCATTGT | 583 | 592
CTCCCCCCACGACTTCCCTCTGTGGCCCCGGGCCGC | 677 | 645
AGCACGCCGGGAAATGGAGTCTCAGGTGGTTTTTAA | 443 | 364
ACAGGAAGTGAGGCTGTGAGGAGTTTGTGGTGTGTA | 2080 | 4960
AATGGCGGGAAGTAAGAGGAATGTGGGCCTGACTGC | 499 | 386
TCCCCTGTCTTCCGGAGGCTGCGGCGCAGCGGCGCA | 403 | 519
CTGGCCAGCTCCCACGGATGTGGTAGGCAGGCAGCA | 965 | 1430
AGATGGTGTGGCCGGATGGGGACCACATTGAAGAGA | 1090 | 1240
CCACTAGCAGGAAAACGGGCCGAGGGACCGCAAGCA | 395 | 688

Sequence | ETS1 binding intensity (ETS1 [1]) | ETS1 binding intensity (ETS1 [2])
TCAGGGTCAGCAGGAGGAAACCACGCACTACATGCT | 437 | 451
CCCTCTGAGACAGGATTTGCTTCCCACACAAGGCTA | 495 | 629
CCTCATTTCCGGGCTGTTTGCGCGCAAGCCCACATC | 1090 | 968
AATTCCCAGGAAGCACTCGGCAGCCACAAACTGATG | 539 | 483
CCTCCAGGAAGCGATAAGTGACTGTGGTGGAGAGAG | 663 | 620
GACCCATTTCCTGGCTCAGGAGCCCACAGCCCTGGG | 464 | 404
CTTAAATGGGAAATGTAGGTGTGGTTAAGTCACAAA | 558 | 556
TGCACACATGAGGAAGGGGTAAGTGGTTTTCCCTAC | 498 | 468
CTCAGCGGAAGAGCGGGCCTCTGGGCCGCAGTGACC | 478 | 430
GGCGCCTCTTTCCGCCCCCGCCCACAATCGAGCGCA | 535 | 399
GGCCGGGGACGGAAGGCGGGCCCGCAGCAGATCCTG | 475 | 362
CCGCCTCCGGAAGAATTCTCTGCGGGCATGTTGCTG | 736 | 775
TAGCAGGAAGCCGATTCGCCCTATATGCAACCACTT | 549 | 570
ACCCAGGGGACTTCCTGGCTCAGTGCCACAACCCAG | 545 | 393
CAGCTGCCTCCAGGAAGCGGTAAGTGACTCTGGTGG | 1150 | 1660
AGAGGAAGTAAATTCTAACAGTGGAAACCACAGATT | 647 | 2290
CAGTCAGACGGAAGCCCGGCTTCTGTGGTGCCTGCC | 459 | 473
TGTCCGGGCAGGAAGGGGTGCTCTGTGGGCTTGGAG | 948 | 1050
GTAAAAGGAAGTAAAGGCTTGGCCGGGCGCGGTGGC | 569 | 411
GCTCTGGCGGAAGATGTCCCTGCGGTGCAGCTGCCG | 397 | 465
CTGCTTCGGCCCGGCTTCCGCCCACAGTCAACTGCC | 825 | 694
AGCACCCCACATCCTGCACCCCACAACCCAGATCCC | 510 | 546

Sequence | ETS1 binding intensity (ETS1 [1]) | ETS1 binding intensity (ETS1 [2])
AAGATGCCCCCTTCCGCTGGAAAGCGGTAATGCCCA | 724 | 705
CAACTCACATCCTCTGGCAACAACCACTAATCCACT | 460 | 525
ATACATACAGGATGACATTTGTCCTGTGGGCACCAG | 495 | 515
TGAGAAGGCAGGATAAGTGACCACATATTTATGCCA | 435 | 874
CAGCCAGCCAGGAAGCAGGGGCTGCGGGGCTGACAG | 691 | 524
GCATGTTCAAAAGGATGTGGGTGCTTACCTAGTGCC | 956 | 1230
AGGTGGGAGGAAGTTCCTACCCCGGCGCGGTGTGCA | 625 | 620
ACAGGAAGTCAGCTGAGTACCGAGCAAGCCGCATGC | 1770 | 2090
AGCGGCTCCTTCCGGCGGCGCGGGTTCCCTTCCCTC | 624 | 581
ACCTTCCTTCCTGCCTCCCTTGTGGCTCCAGTCCAC | 552 | 312
ACACCACTCAGGAAGACAAAGCCACACCTCACACCG | 487 | 440
CCATTCCCGGGCTTCCGCGGTGTCCCCACCCCCTAA | 673 | 652
ACCAGGATGTAGTTTAGCTTAGGGGTGGTTATATCG | 603 | 494
TGCCGGAAGCCCGCCAGGCACAGGACCCGCAGGGGT | 588 | 545
TGGGGGCGGAAGCCTAAACCCCTCCCGCAGCCAGTC | 625 | 627
TGAATCATGACAGAGGAAGTGTGGTTCTGTGATTAC | 1760 | 2090
ATGCCAAGGGACTTCCCTCCACAACCGCCCCCAGCT | 642 | 529
GGGCTTCAGCGGATGAACAAGGTTACCACGGGGAGT | 459 | 504
